The text below walks through data of PubChem BioAssay (NCI).

Structures are written as SMILES. About 83,000 compounds went through this panel and 20% of them were active in at least one assay; those are over-represented in the sample as a whole.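 In brief: 96-well plates, 48 h treatment, single concentration, percent growth endpoint.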 A number with no mark means an inactive call. Active and inactive are the calls of the source. How the source made its calls: active means growth percent below 10; inactive means the rest.

The subject of this experiment is HL-60(TB) leukemia. The experiment can be described thus: NCI-60 one-dose screen, 48 h (100 = growth as untreated, 0 = no growth, -100 = all killed). Particulars: 10 µM unless noted.
Consider `O=C1c2c(c3c4cccnc4[nH]c3c3ccc4ccccc4c23)C(=O)N1CCN1CCNCC1`, for which the growth was 64.2%.

Regarding `CCCCCc1ccc(S(=O)(=O)N(C(C)=O)c2cccc(-c3csc(N(CCN4CCN(C)CC4)C(C)=O)n3)c2)cc1`, the growth is -52.8% (active).

Regarding `CS(=O)(=O)c1ccc(-c2nc3ccccn3c2/C=N/Nc2nc(-c3ccc(Cl)cc3)cs2)cc1`, the growth is 99.2%.

Consider `Cc1nc2cnc(N)c(C#Cc3cncc(C(=O)Nc4ccc(Cl)c(C(F)(F)F)c4)c3)c2nc1C`, for which the growth was 15.8%.

`O=C1Nc2ccccc2/C1=C/c1ccc(CO)n1-c1ccc(Cl)cc1`: the growth is 15.8%.

Take `COc1ccc(CCN2C(=O)/C(=C/c3nc(CO)cs3)SC2=S)cc1`: the growth was 59.4%.

For `C#Cc1nc(C2=C(C)C(OC(C)=O)/C(=N/OC(C)=O)C2)cs1` (stereo not given), the growth was -43.9% (active).

On to `COc1ccc(COc2ccc(/C=C3\C(=O)Nc4ccccc43)cc2OC)cc1`, for which the growth is 115%.

As to `CN(C)C(=O)c1cc(-c2ccc3ncnc(NCc4ccccc4)c3c2)cnc1N`, the growth is 116%.

On to `Nc1ncc(-c2ccc3ncnc(N4CCc5cc(F)c(Cl)cc54)c3c2)cc1CO`, for which the growth was -23.4% (active).

Turning to `CCC1=Cc2cc(OC)ccc2OC12C=Cc1cc(OC)ccc1O2` (stereo not given), the growth is -1.93% (active).

On to `COc1cc(-c2nc(SCc3ccc(C)cc3)[nH]c(=O)c2C#N)ccc1OCc1ccccc1`, for which the growth was 137%.

`C#CCOc1ccccc1/C=N/Nc1nc(-c2ccc(Cl)cc2)cs1`: the growth is 90.8%.

For the compound `NS(=O)(=O)c1ccc(Nc2nc(N/N=C/c3ccc(F)cc3)nc(Nc3ccccc3)n2)cc1`, the growth was 60.4%.

In the case of `O=C1/C(=C/C=C/c2ccco2)SC(=S)N1c1ccccc1`, the growth was 51.8%.

With `COc1ccccc1/C=C1\Oc2ccc(O)c(O)c2C1=O`, the growth was 76.1%.

On to `CN1CCN(c2nc(-c3csc(-c4ccncc4)n3)cc3ccccc23)CC1`, for which the growth was 32.2%.

Take `N#Cc1c(-c2ccc(Cl)cc2)nc2c(-c3ccccc3)c(Nc3ccccc3)nn2c1N`: the growth is 91.3%.

With `Fc1ccccc1/C=C(/C1=NCCN1)n1cnc2ccccc21`, the growth is 94.5%.

As to `COc1cc(/C=C/C(=O)c2ccc(C)cc2)ccc1Oc1nc(NCCO)nc(N2CCOCC2)n1`, the growth is -26.7% (active).

Consider `CS(=O)(=O)c1ccc(-c2nc3ccccn3c2/C=N/Nc2nc(-c3ccc(Br)cc3)cs2)cc1`, for which the growth was 107%.

Take `NNc1nnc2nc(Nc3ccccc3)nc(Nc3ccc(S(N)(=O)=O)cc3)n12`: the growth was 108%.

In the case of `Cc1noc(C)c1CSc1nc2ccccc2n1-c1ccccc1`, the growth is 111%.

With `CC(=O)Nc1ccc(C)c(Nc2cc(-c3ccc(-n4cccn4)cc3)[nH]n2)c1`, the growth was 12.8%.

With `CC(C)(C)n1cc(-c2ccnc(NCCCNS(=O)(=O)c3cccc(F)c3)n2)c(-c2ccc(Cl)c(O)c2)n1`, the growth is 128%.

For the compound `CC(C)(C)CC(C)(C)n1nnnc1C(Nc1ccccc1)c1cc2cccc3ccc4cccc1c4c32` (stereo not given), the growth was 101%.

Take `COc1ccc([C@H]2[C@H](O)C(=O)N2c2cc(OC)c(OC)c(OC)c2)cc1F`: the growth was -13% (active).

With `COc1cccc(N2CCN(C3=C(Cl)C(=O)c4ncccc4C3=O)CC2)c1`, the growth is 9.82% (active).

Consider `CC(=O)c1ccc(Nc2nc(SCC(C)C)nc(-c3ccccc3)c2C#N)cc1`, for which the growth was 101%.

On to `COc1ccc2[nH]cc(/C=N/Nc3nc4ccccc4s3)c2c1`, for which the growth was 39.1%.

Turning to `NCCNC(=O)c1cccc(COc2ccccc2NC(=O)c2cc(Cl)c(Cl)[nH]2)c1`, the growth was 88.9%.

For `C[C@@H]1OCC2(CCN(c3cnc(C(=O)Nc4cc(F)cc5cccnc45)cn3)CC2)[C@@H]1N`, the growth is 20.4%.

`COc1ccc(C2C(C#N)=C(/N=C/c3ccc(Cl)cc3)Oc3c2sc2c(C)cccc32)cc1` (stereo not given): the growth is 4.04% (active).

As to `COc1cc(OC)c(C2C(Cl)C(=O)N2Nc2ncnc3ccccc23)cc1OC` (stereo not given), the growth was 108%.

On to `COc1ccc(NC2=C(Cl)C(=O)C(C)=C(C)C2=O)cc1`, for which the growth is 37.4%.

In the case of `O=C(N/N=C/c1ccc[nH]1)c1[nH]c2ccc(Br)cc2c1-c1ccccc1`, the growth was -39.1% (active).

In the case of `N#Cc1c(-c2ccc(Cl)cc2)nc(SCc2ccc(F)cc2)nc1N1CCNCC1`, the growth was -34.8% (active).

`N#Cc1nc(-c2ccccc2)oc1N1CCC(C2(C(F)(F)F)N=N2)CC1`: the growth was 95.4%.

With `O=C(CCCCCCNC(=O)C(O)(O)C(F)(F)F)Nc1ccc(Br)cc1`, the growth is 10.4%.

Turning to `CCCCCc1ccc(S(=O)(=O)Nc2cccc(-c3csc(NC(=O)CN4CCN(C)CC4)n3)c2)cc1`, the growth is 35.8%.
